Source: ChEMBL document CHEMBL1961873, “Compounds: GSK PKIS; Assays: Nanosyn kinase panel” (2012)

What was measured:
[1] = molecular target: RAC-alpha serine/threonine-protein kinase (Homo sapiens) (UniProt P31749); conditions: at 0.1 µM
[2] = molecular target: RAC-alpha serine/threonine-protein kinase (Homo sapiens) (UniProt P31749); conditions: at 1 µM
[3] = molecular target: RAC-beta serine/threonine-protein kinase (Homo sapiens) (UniProt P31751); conditions: at 0.1 µM
[4] = molecular target: RAC-beta serine/threonine-protein kinase (Homo sapiens) (UniProt P31751); conditions: at 1 µM
[5] = molecular target: RAC-gamma serine/threonine-protein kinase (Homo sapiens) (UniProt Q9Y243); conditions: at 0.1 µM
RAC-gamma serine/threonine-protein kinase (Homo sapiens), sequence (Q9Y243 whole entry): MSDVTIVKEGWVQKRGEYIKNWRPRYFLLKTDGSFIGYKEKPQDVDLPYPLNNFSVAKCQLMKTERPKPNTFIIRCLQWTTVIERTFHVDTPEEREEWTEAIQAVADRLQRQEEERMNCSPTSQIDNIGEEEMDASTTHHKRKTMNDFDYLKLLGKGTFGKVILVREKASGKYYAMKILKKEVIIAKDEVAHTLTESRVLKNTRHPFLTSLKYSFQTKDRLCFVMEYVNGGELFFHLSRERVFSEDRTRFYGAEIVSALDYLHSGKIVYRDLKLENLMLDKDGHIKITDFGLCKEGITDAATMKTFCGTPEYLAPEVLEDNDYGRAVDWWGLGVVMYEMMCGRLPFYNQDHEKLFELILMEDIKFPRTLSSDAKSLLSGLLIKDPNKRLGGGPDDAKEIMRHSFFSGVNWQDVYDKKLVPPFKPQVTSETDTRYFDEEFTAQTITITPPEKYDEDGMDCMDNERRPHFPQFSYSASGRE

[6] = molecular target: RAC-gamma serine/threonine-protein kinase (Homo sapiens) (UniProt Q9Y243); conditions: at 1 µM
[7] = molecular target: G protein-coupled receptor kinase 6 (Homo sapiens) (UniProt P43250); conditions: at 0.1 µM
G protein-coupled receptor kinase 6 (Homo sapiens), sequence (P43250 whole entry, looked up): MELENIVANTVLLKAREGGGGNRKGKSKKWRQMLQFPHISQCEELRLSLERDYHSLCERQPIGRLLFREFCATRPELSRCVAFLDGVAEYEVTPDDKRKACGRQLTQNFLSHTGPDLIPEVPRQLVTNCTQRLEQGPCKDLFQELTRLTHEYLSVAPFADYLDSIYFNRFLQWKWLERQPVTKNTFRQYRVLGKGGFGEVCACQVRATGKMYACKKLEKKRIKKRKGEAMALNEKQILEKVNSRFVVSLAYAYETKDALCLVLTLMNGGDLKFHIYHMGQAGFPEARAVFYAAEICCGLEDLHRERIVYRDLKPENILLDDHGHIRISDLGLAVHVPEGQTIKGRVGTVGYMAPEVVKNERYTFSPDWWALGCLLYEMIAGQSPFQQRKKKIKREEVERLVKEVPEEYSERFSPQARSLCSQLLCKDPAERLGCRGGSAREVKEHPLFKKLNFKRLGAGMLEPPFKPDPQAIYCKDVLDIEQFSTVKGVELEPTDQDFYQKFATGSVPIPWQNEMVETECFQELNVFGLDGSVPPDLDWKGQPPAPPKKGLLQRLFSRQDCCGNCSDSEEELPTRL

[8] = molecular target: G protein-coupled receptor kinase 6 (Homo sapiens) (UniProt P43250); conditions: at 1 µM
[9] = molecular target: T1, Rhodopsin kinase GRK7 (Homo sapiens) (UniProt Q8WTQ7); conditions: at 0.1 µM
T1 sequence (whole entry): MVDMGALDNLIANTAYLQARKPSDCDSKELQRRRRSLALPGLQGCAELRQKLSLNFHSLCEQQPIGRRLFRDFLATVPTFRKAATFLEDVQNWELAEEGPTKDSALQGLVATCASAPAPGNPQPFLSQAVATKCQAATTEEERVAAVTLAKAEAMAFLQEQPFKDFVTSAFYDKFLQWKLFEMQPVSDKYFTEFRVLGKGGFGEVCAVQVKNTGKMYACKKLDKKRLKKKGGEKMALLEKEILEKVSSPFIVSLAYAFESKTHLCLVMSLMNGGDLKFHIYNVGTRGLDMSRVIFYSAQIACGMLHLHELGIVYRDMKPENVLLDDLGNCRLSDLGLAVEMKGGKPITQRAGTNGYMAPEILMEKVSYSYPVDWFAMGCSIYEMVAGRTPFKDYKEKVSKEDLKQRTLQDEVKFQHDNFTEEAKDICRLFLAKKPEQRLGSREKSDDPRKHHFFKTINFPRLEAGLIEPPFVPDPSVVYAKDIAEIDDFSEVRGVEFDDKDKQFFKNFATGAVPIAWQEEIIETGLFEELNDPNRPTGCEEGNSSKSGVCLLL

[10] = molecular target: T1, Rhodopsin kinase GRK7 (Homo sapiens); conditions: at 1 µM
[11] = molecular target: Serine/threonine-protein kinase MRCK alpha (Homo sapiens) (UniProt Q5VT25); conditions: at 0.1 µM
[12] = molecular target: Serine/threonine-protein kinase MRCK alpha (Homo sapiens) (UniProt Q5VT25); conditions: at 1 µM
[13] = molecular target: Serine/threonine-protein kinase MRCK beta (Homo sapiens) (UniProt Q9Y5S2); conditions: at 0.1 µM
Serine/threonine-protein kinase MRCK beta (Homo sapiens), sequence (Q9Y5S2 whole entry): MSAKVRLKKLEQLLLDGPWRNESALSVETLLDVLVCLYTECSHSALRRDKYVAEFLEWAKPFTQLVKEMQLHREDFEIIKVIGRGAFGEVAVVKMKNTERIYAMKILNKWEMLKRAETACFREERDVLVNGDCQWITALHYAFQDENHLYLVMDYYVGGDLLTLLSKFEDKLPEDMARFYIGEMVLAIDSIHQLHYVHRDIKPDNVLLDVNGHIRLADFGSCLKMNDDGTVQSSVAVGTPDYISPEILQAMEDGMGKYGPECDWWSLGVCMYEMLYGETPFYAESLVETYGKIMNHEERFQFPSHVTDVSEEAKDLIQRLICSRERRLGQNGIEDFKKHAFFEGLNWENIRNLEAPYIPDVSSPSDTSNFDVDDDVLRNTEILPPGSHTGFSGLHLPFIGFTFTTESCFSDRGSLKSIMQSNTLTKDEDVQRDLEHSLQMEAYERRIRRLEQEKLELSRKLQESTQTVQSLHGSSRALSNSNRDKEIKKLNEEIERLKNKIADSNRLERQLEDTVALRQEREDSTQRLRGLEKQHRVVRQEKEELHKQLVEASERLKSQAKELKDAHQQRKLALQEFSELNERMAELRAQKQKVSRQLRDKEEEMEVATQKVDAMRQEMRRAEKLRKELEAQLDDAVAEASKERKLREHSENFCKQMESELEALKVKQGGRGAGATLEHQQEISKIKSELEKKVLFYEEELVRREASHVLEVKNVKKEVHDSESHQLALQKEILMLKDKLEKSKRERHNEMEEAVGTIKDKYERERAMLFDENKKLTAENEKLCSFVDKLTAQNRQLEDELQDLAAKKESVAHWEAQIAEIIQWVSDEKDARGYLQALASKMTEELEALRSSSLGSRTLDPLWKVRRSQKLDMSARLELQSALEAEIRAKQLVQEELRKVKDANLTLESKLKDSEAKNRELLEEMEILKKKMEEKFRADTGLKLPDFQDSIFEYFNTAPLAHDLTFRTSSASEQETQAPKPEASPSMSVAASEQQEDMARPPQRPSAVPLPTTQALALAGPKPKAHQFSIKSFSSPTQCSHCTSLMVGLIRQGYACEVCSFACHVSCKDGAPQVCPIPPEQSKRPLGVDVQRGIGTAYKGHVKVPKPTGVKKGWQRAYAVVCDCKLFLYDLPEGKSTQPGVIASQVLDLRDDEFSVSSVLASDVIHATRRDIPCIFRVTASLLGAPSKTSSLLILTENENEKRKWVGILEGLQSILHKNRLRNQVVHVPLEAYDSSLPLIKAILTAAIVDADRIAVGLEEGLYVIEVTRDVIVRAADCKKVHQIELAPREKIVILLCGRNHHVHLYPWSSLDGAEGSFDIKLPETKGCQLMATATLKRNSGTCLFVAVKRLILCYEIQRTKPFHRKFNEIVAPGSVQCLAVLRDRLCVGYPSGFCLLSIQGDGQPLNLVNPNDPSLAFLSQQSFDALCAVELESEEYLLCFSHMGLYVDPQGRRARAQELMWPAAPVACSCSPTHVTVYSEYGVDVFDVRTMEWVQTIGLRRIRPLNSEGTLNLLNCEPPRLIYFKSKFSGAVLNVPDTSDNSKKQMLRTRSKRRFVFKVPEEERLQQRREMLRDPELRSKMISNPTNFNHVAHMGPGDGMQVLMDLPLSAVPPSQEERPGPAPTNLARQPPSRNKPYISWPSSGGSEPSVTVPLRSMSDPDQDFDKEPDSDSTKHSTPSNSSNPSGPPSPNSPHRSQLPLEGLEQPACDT

[14] = molecular target: Serine/threonine-protein kinase MRCK beta (Homo sapiens) (UniProt Q9Y5S2); conditions: at 1 µM
[15] = molecular target: Ribosomal protein S6 kinase alpha-5 (Homo sapiens) (UniProt O75582); conditions: at 0.1 µM
[16] = molecular target: Ribosomal protein S6 kinase alpha-5 (Homo sapiens) (UniProt O75582); conditions: at 1 µM
[17] = molecular target: Ribosomal protein S6 kinase alpha-4 (Homo sapiens) (UniProt O75676); conditions: at 0.1 µM
Ribosomal protein S6 kinase alpha-4 (Homo sapiens), sequence (O75676 whole entry, looked up): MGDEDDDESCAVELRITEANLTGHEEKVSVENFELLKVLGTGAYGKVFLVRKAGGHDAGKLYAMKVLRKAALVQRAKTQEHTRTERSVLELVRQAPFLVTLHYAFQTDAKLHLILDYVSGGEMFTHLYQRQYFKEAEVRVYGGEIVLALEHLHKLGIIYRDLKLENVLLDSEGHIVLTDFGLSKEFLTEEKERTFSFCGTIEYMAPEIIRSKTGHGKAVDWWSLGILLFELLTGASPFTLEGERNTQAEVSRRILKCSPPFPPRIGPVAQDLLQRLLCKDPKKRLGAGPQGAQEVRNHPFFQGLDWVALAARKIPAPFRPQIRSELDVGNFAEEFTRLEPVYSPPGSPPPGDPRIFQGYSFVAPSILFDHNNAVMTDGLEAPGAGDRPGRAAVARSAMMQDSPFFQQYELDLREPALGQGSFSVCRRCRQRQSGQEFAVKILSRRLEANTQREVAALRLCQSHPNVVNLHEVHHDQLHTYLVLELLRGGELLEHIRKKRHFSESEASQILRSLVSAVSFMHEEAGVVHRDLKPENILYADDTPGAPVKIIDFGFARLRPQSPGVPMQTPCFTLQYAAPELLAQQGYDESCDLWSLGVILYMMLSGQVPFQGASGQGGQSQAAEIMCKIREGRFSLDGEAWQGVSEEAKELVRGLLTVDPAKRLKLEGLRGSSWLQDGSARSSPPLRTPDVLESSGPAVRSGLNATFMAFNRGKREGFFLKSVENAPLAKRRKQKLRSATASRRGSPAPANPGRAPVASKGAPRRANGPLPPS

[18] = molecular target: Ribosomal protein S6 kinase alpha-4 (Homo sapiens) (UniProt O75676); conditions: at 1 µM
[19] = molecular target: Ribosomal protein S6 kinase beta-1 (Homo sapiens) (UniProt P23443); conditions: at 0.1 µM
Ribosomal protein S6 kinase beta-1 (Homo sapiens), sequence (P23443 whole entry, looked up): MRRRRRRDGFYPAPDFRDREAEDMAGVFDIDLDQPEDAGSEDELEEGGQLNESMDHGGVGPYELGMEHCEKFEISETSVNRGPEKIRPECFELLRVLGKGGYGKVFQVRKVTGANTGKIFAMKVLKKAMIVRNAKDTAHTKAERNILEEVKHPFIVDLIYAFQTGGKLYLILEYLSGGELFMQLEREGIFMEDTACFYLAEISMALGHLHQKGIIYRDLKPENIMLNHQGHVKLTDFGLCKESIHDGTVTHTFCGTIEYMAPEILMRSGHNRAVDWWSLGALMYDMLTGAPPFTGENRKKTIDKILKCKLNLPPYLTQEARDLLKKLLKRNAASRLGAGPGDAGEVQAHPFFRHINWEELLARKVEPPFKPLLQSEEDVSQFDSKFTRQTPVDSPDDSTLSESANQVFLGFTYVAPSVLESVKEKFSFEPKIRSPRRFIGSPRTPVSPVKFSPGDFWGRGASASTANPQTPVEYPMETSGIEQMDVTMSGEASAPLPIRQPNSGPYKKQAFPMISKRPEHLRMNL

[20] = molecular target: Ribosomal protein S6 kinase beta-1 (Homo sapiens) (UniProt P23443); conditions: at 1 µM

RAC-beta serine/threonine-protein kinase (Homo sapiens), sequence (P31751 whole entry): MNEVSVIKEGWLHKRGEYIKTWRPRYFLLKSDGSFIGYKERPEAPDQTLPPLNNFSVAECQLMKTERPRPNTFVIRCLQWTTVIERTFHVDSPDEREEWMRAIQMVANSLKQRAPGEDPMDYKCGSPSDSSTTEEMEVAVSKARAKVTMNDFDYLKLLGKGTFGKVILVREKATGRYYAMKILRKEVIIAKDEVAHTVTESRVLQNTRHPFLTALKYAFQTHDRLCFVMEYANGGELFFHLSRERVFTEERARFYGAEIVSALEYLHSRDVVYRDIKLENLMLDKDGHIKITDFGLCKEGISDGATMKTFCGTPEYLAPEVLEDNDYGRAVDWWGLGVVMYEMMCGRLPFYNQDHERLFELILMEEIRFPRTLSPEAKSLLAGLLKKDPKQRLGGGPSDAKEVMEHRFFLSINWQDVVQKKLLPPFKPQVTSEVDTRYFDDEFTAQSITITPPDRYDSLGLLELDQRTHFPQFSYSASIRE
RAC-alpha serine/threonine-protein kinase (Homo sapiens), sequence (P31749 whole entry): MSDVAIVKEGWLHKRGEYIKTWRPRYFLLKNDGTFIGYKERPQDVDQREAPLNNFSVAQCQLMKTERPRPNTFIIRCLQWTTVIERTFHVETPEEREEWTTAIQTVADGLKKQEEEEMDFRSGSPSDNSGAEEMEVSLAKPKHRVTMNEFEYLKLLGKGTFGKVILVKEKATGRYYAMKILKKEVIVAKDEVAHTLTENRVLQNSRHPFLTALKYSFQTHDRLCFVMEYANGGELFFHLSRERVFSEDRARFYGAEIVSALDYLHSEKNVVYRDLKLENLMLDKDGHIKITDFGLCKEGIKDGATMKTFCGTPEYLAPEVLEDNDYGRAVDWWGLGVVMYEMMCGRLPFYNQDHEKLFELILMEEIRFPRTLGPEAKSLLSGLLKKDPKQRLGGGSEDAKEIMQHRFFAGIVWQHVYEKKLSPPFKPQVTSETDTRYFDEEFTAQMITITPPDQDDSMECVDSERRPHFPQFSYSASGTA

Row | Compound | inhibition [1] [%] | inhibition [2] [%] | inhibition [3] [%] | inhibition [4] [%] | inhibition [5] [%] | inhibition [6] [%] | inhibition [7] [%] | inhibition [8] [%] | inhibition [9] [%] | inhibition [10] [%] | inhibition [11] [%] | inhibition [12] [%] | inhibition [13] [%] | inhibition [14] [%] | inhibition [15] [%] | inhibition [16] [%] | inhibition [17] [%] | inhibition [18] [%] | inhibition [19] [%] | inhibition [20] [%]
1 | CC(C)c1ccc2c(c1)NC(=O)/C2=N/Nc1ccc(S(N)(=O)=O)cc1 | -0.05 | -0.49 | -0.37 | 0.73 | -0.27 | 4.41 | -0.59 | -0.78 | 2.96 | -0.57 | 2.04 | -2.97 | -0.17 | -1.37 | -0.47 | -2.62 | 0.04 | -1.31 | -0.81 | -1.36
2 | CN1CCN(C(=O)c2ccc(NC(=O)Nc3ccc(N(C)c4ccnc(Nc5ccc(CS(C)(=O)=O)cc5)n4)cc3)cc2)CC1 | 0.3 | -0.86 | -0.33 | 1.06 | 0.49 | 1.64 | 2.2 | 1.86 | 4.4 | 0.44 | 5.17 | 7.71 | -0.06 | 3.61 | 1.16 | 3.3 | 2.61 | 13.8 | 1.43 | 5.8
3 | Cc1nc(-c2ccccc2)n2nc(NCCCN3CCOCC3)ncc12 | 0.61 | 0.11 | 0.45 | 2.03 | 0.57 | 4.13 | 3.41 | 0.49 | 5.84 | 2.44 | 6.14 | 2.64 | 0.51 | 0.04 | 0.53 | 1.08 | 2.47 | 3.6 | 1.34 | 2.24
4 | CS(=O)(=O)CCNCc1nc(-c2ccc3ncnc(Nc4ccc(OCc5cccc(C(F)(F)F)c5)cc4)c3c2)cs1 | 0.2 | -0.66 | -0.39 | 0.39 | 0.84 | 1.91 | 0.43 | 0.06 | 3.85 | -1.01 | 4.26 | 2.95 | -0.6 | 0.82 | 0.64 | 1.57 | 1.54 | 2.66 | 1.22 | 1.83
5 | Cc1ccc2c(-c3ccnc(Nc4ccc5c(c4)OCCO5)n3)c(-c3ccc(C(F)(F)F)cc3)nn2n1 | 1.37 | 1.23 | 1.5 | 1.65 | 1.43 | -4.48 | 0.55 | 2.19 | 5.75 | 2.78 | -5.75 | -1.13 | 0.19 | 0.96 | -0.15 | -1.56 | 0.87 | 2.08 | 0.35 | 0.24
6 | NS(=O)(=O)c1ccc(Nc2cc(-c3cccc(O)c3)n[nH]2)cc1 | 0.91 | 0.58 | 1.64 | 3.28 | 2.49 | 1.75 | 1.19 | 3.55 | 3.02 | 5.39 | 0.59 | 0.11 | 0.64 | 1.33 | 5.25 | 5.94 | 2.94 | 9.16 | 0.39 | 2.83
7 | NC(=O)c1sc(-n2cnc3ccccc32)cc1OCc1ccccc1Br | 1.72 | 1.07 | 0.68 | 3.59 | 1.82 | 4.09 | 1.41 | 3.01 | 9.12 | 4.5 | 1.73 | 4.94 | -1.16 | 0.28 | 8.61 | 10 | 2.12 | 4.72 | 1.52 | 4.06
8 | COc1cc2ncnc(Nc3ccc4c(cnn4Cc4ccccc4)c3)c2cc1OC | -0.49 | 0.77 | 0.99 | 1 | 0.08 | 2.09 | -0.46 | 2.17 | 9.43 | 2.89 | 1.92 | 0.94 | -0.95 | -0.76 | 7.1 | 7.6 | 1.21 | 2.89 | 0.98 | 1.35
9 | COC(=O)c1ccc2c(c1)C(=Cc1cc(Br)c(O)c(Br)c1)C(=O)N2 | 0.91 | 0.66 | 0.67 | 1.05 | 1.09 | 2.88 | 7.82 | 43.5 | 12.8 | 28.4 | 5.51 | 5.34 | -0.51 | -0.15 | 7.14 | 12.2 | 2.52 | 6.18 | 1.57 | 3.47
10 | Cc1ccc(NC(=O)CC2CC2)cc1-c1ccc(C(=O)NCC2CC2)cc1 | 0.17 | 0.7 | 1.47 | 1.58 | 1.47 | 1.65 | 2.05 | 6.65 | 0.94 | 0.75 | -0.72 | 2.73 | -0.56 | 0.45 | 8.94 | 8.13 | 2.17 | 2.4 | 1.73 | 2.46
11 | O=C1Nc2ccc(-c3cccnc3)cc2C1=Cc1cc(Br)c(O)c(Br)c1 | 1.65 | 2.74 | 1.49 | 2.84 | 1.24 | 1.67 | 11.3 | 46.1 | 20 | 60.3 | 0.24 | -0.62 | 0.92 | 1.01 | 3.3 | 3.39 | 0.89 | 2.67 | 2.32 | 2.15
12 | Nc1nccc(-c2c(-c3ccc(F)cc3)ncn2CCCN2CCOCC2)n1 | 1.68 | 1.55 | 2.52 | 0.79 | 1.64 | 3.69 | 4.54 | 5.62 | 2.89 | 8.32 | 0.42 | 1.54 | 0.49 | 1.1 | 6.47 | 6.81 | 4.22 | 3.46 | 1.35 | 1.45
13 | NS(=O)(=O)c1ccc(-c2cc3ccncc3cc2OCc2ccccc2)cc1 | 0.08 | 0.83 | 1.46 | 1.66 | 0.51 | 2.2 | 2.02 | 8.2 | 1.52 | 6.27 | -0.66 | -1.1 | -1.66 | -2.27 | 1.89 | 0.96 | 1.86 | 2.64 | 1.3 | 2.04
